Laboratory results taken from paper PMC5540273 (PLoS ONE, 2017).

How the values were obtained:
Settings in all cases: concentration: 1 μM, replicates: in singlicate; n = 1
MAP4K2 = test system: MAP4K2
MAP4K3 = test system: MAP4K3
MAP4K4 = test system: MAP4K4
MAP4K5 = test system: MAP4K5
MAPKAPK2 = test system: MAPKAPK2
MAPKAPK5 = test system: MAPKAPK5
MARK1 = test system: MARK1
MARK2 = test system: MARK2
MARK3 = test system: MARK3
MARK4 = test system: MARK4
MAST1 = test system: MAST1
MEK1 = test system: T1, MEK1
T1 construct: gene MAP2K1

MEK2 = test system: T2, MEK2
T2 construct: gene MAP2K2

MEK3 = test system: T3, MEK3
T3 construct: gene MAP2K3

MEK4 = test system: T4, MEK4
T4 construct: gene MAP2K4

MEK5 = test system: T5, MEK5
T5 construct: gene MAP2K5

MEK6 = test system: T6, MEK6
T6 construct: gene MAP2K6

MELK = test system: MELK
MERTK = test system: MERTK
MET = test system: MET
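Also: KINOMEscan kinase panel screen.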

| Structure (SMILES) | %Inh (MAP4K2) [%] | %Inh (MAP4K3) [%] | %Inh (MAP4K4) [%] | %Inh (MAP4K5) [%] | %Inh (MAPKAPK2) [%] | %Inh (MAPKAPK5) [%] | %Inh (MARK1) [%] | %Inh (MARK2) [%] | %Inh (MARK3) [%] | %Inh (MARK4) [%] | %Inh (MAST1) [%] | %Inh (MEK1) [%] | %Inh (MEK2) [%] | %Inh (MEK3) [%] | %Inh (MEK4) [%] | %Inh (MEK5) [%] | %Inh (MEK6) [%] | %Inh (MELK) [%] | %Inh (MERTK) [%] | %Inh (MET) [%] |
| --- | --- | --- | --- | --- | --- | --- | --- | --- | --- | --- | --- | --- | --- | --- | --- | --- | --- | --- | --- | --- |
| COC(=O)c1cccc(NC(=O)NC2CCN(c3ccnc(Nc4ccc(F)cc4)n3)C2)c1 (stereo not shown) [GSK1379725] | 0 | 0 | 1 | 0 | 15 | 0 | 0 | 0 | 42 | 0 | 0 | 0 | 0 | 0 | 36 | 12 | 0 | 0 | 2 | 0 |
| CS(=O)(=O)CCNCc1nc(-c2ccc3ncnc(Nc4ccc5c(cnn5Cc5ccccc5)c4)c3c2)cs1.Cl.Cl [GW569716] | 0 | 9 | 0 | 0 | 19 | 0 | 0 | 0 | 0 | 0 | 32 | 0 | 0 | 0 | 0 | 99.6 | 0 | 0 | 0 | 0 |
| CCCCc1nn2ncccc2c1-c1ccnc(NC2CC2)n1 [GW684374] | 0 | 0 | 0 | 0 | 0 | 0 | 0 | 0 | 0 | 0 | 0 | 0 | 0 | 8 | 7 | 9 | 10 | 15 | 5 | 0 |
| CNc1nc(-c2ccc3c(N)n[nH]c3c2)cc(N2C[C@@H](C(=O)NC3CCCCC3)OC[C@H]2C)n1 [GSK2375584] | 0 | 0 | 15 | 9 | 17 | 2 | 10 | 0 | 0 | 18 | 0 | 8 | 11 | 0 | 11 | 14 | 0 | 57 | 2 | 0 |
| COc1cccc(CNC(=O)NC2CCN(c3ccnc(Nc4ccc(F)cc4)n3)C2)c1 (stereo not shown) [GSK1379723] | 0 | 8 | 2 | 1 | 16 | 0 | 0 | 0 | 0 | 0 | 6 | 10 | 0 | 0 | 36 | 53 | 0 | 0 | 26 | 0 |
| COc1cc2ncnc(Nc3cccc(Br)c3)c2cc1OC.Cl [GI230329] | 0 | 0 | 0 | 0 | 0 | 0 | 0 | 0 | 0 | 5 | 20 | 0 | 0 | 0 | 20 | 86 | 0 | 0 | 45 | 0 |
| Cc1ccc(NC(=O)Nc2ccccc2F)cc1-c1ccc(C(=O)Nc2ccncc2)cc1 [GSK1398477] | 0 | 21 | 29 | 27 | 37 | 0 | 8 | 5 | 0 | 19 | 0 | 0 | 0 | 0 | 26 | 37 | 0 | 14 | 31 | 0 |
| CCn1c(-c2c(N)noc2C)nc2cnccc21 [SB-737856] | 0 | 2 | 10 | 0 | 19 | 0 | 0 | 0 | 0 | 0 | 0 | 0 | 2 | 0 | 0 | 32 | 70 | 0 | 1 | 0 |
| COc1ccc(Nc2nccc(N3CCC(NC(=O)C(C)c4ccc(Cl)cc4)CC3)n2)cc1 (stereo not shown) [GSK1379812] | 0 | 0 | 3 | 0 | 6 | 0 | 15 | 19 | 0 | 22 | 0 | 0 | 0 | 0 | 5 | 10 | 0 | 0 | 22 | 0 |
| CC(C)c1ccc(O)cc1Nc1ccnc2ccc(C(F)(F)F)cc12 [GW482059] | 0 | 0 | 26 | 37 | 16 | 0 | 0 | 0 | 0 | 6 | 0 | 0 | 0 | 0 | 22 | 1 | 0 | 5 | 13 | 0 |
| CSc1ccc(-c2nc3n(c2-c2ccncc2)CCC3)cc1 [SKF-105561] | 0 | 0 | 1 | 0 | 10 | 22 | 0 | 16 | 0 | 0 | 16 | 1 | 25 | 18 | 0 | 22 | 0 | 18 | 0 | 0 |
